# Data as given in PubChem BioAssay (Tox21).
# Results filed as inconclusive are left out. Entries that show only a call come without a potency. Unmarked numbers belong to inactive results. Activity calls are given as the source filed them. Unless noted, calls come from the whole dose curve; as a rule, active = well fitted curve in the direction sought with a large enough effect in the repeat runs; inconclusive = weak or mixed curves; inactive = no such curve, though single readings can be large; an effect the other way counts as inactive or inconclusive.
# What was measured:
# [1] = qHTS assay to identify small molecule agonists of the peroxisome proliferator-activated receptor delta (PPARd) signaling pathway - cell viability counter screen (AID 743211); note: nearly all actives have a fitted effect of over 55% in size; note: potency is the fitted concentration of half-maximal effect
# In short: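 In the same wells used for beta-lactamase reporter measurement, cytotoxicity is scored by CellTiter-Glo. HEK293H PPARd-bla cells receive compound for 17 h at 37C following a 5 h settling period.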
# [2] = qHTS assay to identify small molecule antagonists of the peroxisome proliferator-activated receptor delta (PPARd) signaling pathway - cell viability counter screen (AID 743213); note: nearly all actives have a fitted effect of over 50% in size; note: potency is the fitted concentration of half-maximal effect
# In short: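 PPARd-bla HEK293H cells were treated with compounds plus agonist L165041 (300 nM final) for 17 h at 37 C. Viability was then read in the same wells by CellTiter-Glo luminescence after 30 min at room temperature.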
# [3] = target: Peroxisome proliferator-activated receptor delta (Homo sapiens) (UniProt Q03181); assay: qHTS assay to identify small molecule antagonists of the peroxisome proliferator-activated receptor delta (PPARd) signaling pathway (AID 743215; active = well fitted inhibition curve with a large enough effect in the signal ratio in the repeat runs, not every such curve was filed as active; the % refers to the signal ratio;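 note: cells stimulated with agonist L165041 at 300 nM final during compound exposure; series mostly up to about 62 µM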)
# Chain of Peroxisome proliferator-activated receptor delta (Homo sapiens) (Q03181 whole entry, looked up): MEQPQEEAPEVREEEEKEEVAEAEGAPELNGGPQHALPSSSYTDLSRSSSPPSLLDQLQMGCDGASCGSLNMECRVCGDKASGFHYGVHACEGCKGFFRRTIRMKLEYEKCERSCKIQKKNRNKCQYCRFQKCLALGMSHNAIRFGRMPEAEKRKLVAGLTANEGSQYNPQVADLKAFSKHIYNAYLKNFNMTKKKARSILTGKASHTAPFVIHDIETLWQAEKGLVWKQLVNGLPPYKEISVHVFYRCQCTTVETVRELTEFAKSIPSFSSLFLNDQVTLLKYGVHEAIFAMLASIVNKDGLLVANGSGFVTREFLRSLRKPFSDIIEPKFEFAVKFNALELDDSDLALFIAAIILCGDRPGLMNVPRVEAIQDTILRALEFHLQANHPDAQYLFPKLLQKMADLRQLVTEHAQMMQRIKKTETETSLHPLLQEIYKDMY
# In short: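 PPARd UAS-bla HEK293H cells were pre-incubated 5 h at 37 C, then given test compounds in DMSO plus agonist L165041 (300 nM final). After 17 h at 37 C, beta-lactamase FRET substrate was added; fluorescence read after 2 h at room temperature.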
# [4] = target: Bile acid receptor (Homo sapiens) (UniProt Q96RI1); assay: qHTS assay to identify small molecule antagonists of the farnesoid-X-receptor (FXR) signaling pathway (AID 743217; active = well fitted inhibition curve with a large enough effect in the signal ratio in the repeat runs, not every such curve was filed as active; the % refers to the signal ratio; note: potency is the fitted concentration of half-maximal effect)
# Chain of Bile acid receptor (Homo sapiens) (Q96RI1 whole entry, looked up): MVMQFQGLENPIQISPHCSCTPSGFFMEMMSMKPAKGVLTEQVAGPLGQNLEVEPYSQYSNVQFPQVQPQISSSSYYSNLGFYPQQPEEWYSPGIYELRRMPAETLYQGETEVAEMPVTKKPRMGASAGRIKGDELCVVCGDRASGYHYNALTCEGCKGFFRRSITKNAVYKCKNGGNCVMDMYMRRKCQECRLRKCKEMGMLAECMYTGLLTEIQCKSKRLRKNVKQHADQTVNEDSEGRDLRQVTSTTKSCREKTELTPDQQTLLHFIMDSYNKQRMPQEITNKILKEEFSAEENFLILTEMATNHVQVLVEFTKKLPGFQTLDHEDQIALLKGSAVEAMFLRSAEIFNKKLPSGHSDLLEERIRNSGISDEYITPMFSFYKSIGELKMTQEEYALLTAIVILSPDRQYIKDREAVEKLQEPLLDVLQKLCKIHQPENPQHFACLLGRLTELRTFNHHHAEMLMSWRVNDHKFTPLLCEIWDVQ
# In short: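 FXR-UAS-bla HEK 293T cells pre-incubated 5 h at 37 °C, then exposed to compounds with chenodeoxycholic acid (50 uM final) for 16 h at 37 °C. Beta-lactamase reporter read by LiveBLAzer B/G FRET substrate fluorescence after 2 h at room temperature.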
# [5] = qHTS assay to identify small molecule agonists of the farnesoid-X-receptor (FXR) signaling pathway - cell viability counter screen (AID 743218); note: nearly all actives have a fitted effect of over 45% in size; note: potency is the fitted concentration of half-maximal effect
# In short: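 FXR-UAS-bla HEK 293T cells, plated 5 h at 37 C, were exposed to compounds for 16 h at 37 C. CellTiter-Glo was then added to the same wells as the bla readout; luminescence read after 30 min at room temperature.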
# [6] = target: Bile acid receptor (Homo sapiens) (UniProt Q96RI1); assay: qHTS assay to identify small molecule agonists of the farnesoid-X-receptor (FXR) signaling pathway (AID 743220; active = well fitted activation curve with a large enough effect in the signal ratio in the repeat runs, not every such curve was filed as active; the % refers to the signal ratio)
# In short: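 Beta-lactamase reporter under UAS control in GeneBLAzer FXR HEK 293T cells (5000/well) measured with LiveBLAzer FRET substrate after 2 h at room temperature. Compound exposure lasted 16 h at 37C.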
# [7] = qHTS assay to identify small molecule antagonists of the farnesoid-X-receptor (FXR) signaling pathway - cell viability counter screen (AID 743221; active = well fitted cell-killing curve with a large enough effect in the repeat runs, not every such curve was filed as active; note: nearly all actives have a fitted effect of over 50% in size; note: potency is the fitted concentration of half-maximal effect)
# In short: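 Here viability was scored by luminescence after CellTiter-Glo addition to wells already read for beta-lactamase. Prior treatment: compound plus CDCA (50 uM final), 16 h, 37 C, HEK 293T FXR-bla cells.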
# [8] = target: Vitamin D3 receptor (Homo sapiens) (UniProt P11473); assay: qHTS assay to identify small molecule agonists of the vitamin D receptor (VDR) signaling pathway (AID 743222; calls by dose curve)
# Chain of Vitamin D3 receptor (Homo sapiens) (P11473 whole entry, looked up): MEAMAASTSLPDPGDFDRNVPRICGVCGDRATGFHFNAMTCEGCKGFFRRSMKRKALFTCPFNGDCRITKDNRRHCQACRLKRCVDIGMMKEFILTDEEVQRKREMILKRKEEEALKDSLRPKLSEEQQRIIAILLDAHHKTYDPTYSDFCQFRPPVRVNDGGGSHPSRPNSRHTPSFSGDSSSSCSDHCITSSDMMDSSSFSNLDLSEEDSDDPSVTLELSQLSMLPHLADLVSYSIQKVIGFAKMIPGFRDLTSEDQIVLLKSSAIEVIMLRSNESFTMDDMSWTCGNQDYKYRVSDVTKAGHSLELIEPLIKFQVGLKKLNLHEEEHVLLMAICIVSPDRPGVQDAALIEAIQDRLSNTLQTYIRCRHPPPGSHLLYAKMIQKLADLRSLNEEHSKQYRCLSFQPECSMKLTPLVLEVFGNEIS
# In short: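 VDR-bla cells were plated 4 h at 37C/5% CO2, then exposed to compounds in DMSO for 16 h. After LiveBLAzer B/G FRET substrate addition and 2 h at room temperature, beta-lactamase reporter fluorescence was read.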
# [9] = qHTS assay to identify small molecule agonists of the vitamin D receptor (VDR) signaling pathway - cell viability counter screen (AID 743224); note: nearly all actives have a fitted effect of over 50% in size; note: potency is the fitted concentration of half-maximal effect
# In short: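 VDR-bla cells were preincubated 4 h at 37C/5% CO2, then exposed to compounds for 16 h. After the 2 h room-temperature bla FRET read, CellTiter-Glo was added to the same wells and luminescence read after 30 min.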
# [10] = qHTS assay to identify small molecule agonists of the endoplasmic reticulum stress response signaling pathway - cell viability counter screen (AID 1159517; calls by dose curve; note: series mostly up to about 61 µM; nearly all actives have a fitted effect of over 50% in size)
# In short: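 Cells, HeLa ESRE-bla; density, 1,500/well; dosing, 5 hr at 37 C, 5% CO2; readout, CellTiter-Glo luminescence after 30 min RT.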
# [11] = qHTS assay to identify small molecule antagonists of the retinoid-related orphan receptor gamma (ROR-gamma) signaling pathway - cell viability counter screen (AID 1159520); note: nearly all actives have a fitted effect of over 50% in size; note: potency is the fitted concentration of half-maximal effect
# In short: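 Cytotoxicity was read from cellular ATP (CellTiter-Glo luminescence) after 16 hr at 37 C with 1 uM doxycycline induction. The inducer was added 2 hr after compound transfer to Tet-on ROR gamma CHO cells.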
# [12] = target: Nuclear receptor ROR-gamma (Homo sapiens) (UniProt P51449); assay: qHTS assay to identify small molecule antagonists of the retinoid-related orphan receptor gamma (ROR-gamma) signaling pathway (AID 1159521; note: nearly all actives have a fitted effect of over 50% in size; note: potency is the fitted concentration of half-maximal effect)
# In short: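 Test compounds were applied to Tet-on RORγ CHO cells 2 h ahead of doxycycline hyclate (1 uM final). Luciferase reporter activity was quantified by luminescence after 16 h at 37 C and 5% CO2.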
# [13] = qHTS assay to identify small molecule agonists of the AP-1 signaling pathway - cell viability counter screen (AID 1159525; calls by dose curve; note: nearly all actives have a fitted effect of over 55% in size)
# In short: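 Luminescent ATP readout (Cell Titer Glo, 30 min RT), normalised to DMSO and tetra n-octyl ammonium bromide controls. Cells were ME-180 AP-1-bla in 0.5% dialyzed FBS Opti-MEM, with a 5 h, 37 °C compound exposure.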
# [14] = qHTS assay to identify small molecule agonists of the AP-1 signaling pathway (AID 1159526; calls by dose curve)
# [15] = target: Retinoic acid receptor RXR-alpha (Homo sapiens) (UniProt P19793); assay: qHTS assay to identify small molecule agonists of the RXR signaling pathway (AID 1159527; calls by dose curve; note: nearly all actives have a fitted effect of over 35% in size; note: potency is the fitted concentration of half-maximal effect)
# Chain of Retinoic acid receptor RXR-alpha (Homo sapiens) (P19793 whole entry, looked up): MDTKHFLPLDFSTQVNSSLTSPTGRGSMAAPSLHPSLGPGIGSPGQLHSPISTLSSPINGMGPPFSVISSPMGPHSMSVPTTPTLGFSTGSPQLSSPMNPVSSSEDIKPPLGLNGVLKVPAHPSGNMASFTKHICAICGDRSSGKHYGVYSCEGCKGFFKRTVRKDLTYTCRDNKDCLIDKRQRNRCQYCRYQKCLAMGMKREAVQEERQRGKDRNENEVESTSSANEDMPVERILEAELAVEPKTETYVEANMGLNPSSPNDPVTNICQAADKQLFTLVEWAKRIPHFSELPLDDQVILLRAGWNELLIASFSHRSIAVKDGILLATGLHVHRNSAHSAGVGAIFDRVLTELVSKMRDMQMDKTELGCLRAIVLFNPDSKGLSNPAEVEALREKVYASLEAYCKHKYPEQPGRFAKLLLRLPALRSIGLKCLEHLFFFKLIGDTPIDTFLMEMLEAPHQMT
# In short: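 Using 9-cis retinoic acid as the reference agonist, chemicals were tested in HEK 293T cells […] for 16 hr; substrate loading lasted 2 hr at room temperature.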
# [16] = target: Vitamin D3 receptor (Homo sapiens) (UniProt P11473); assay: qHTS assay to identify small molecule antagonists of the vitamin D receptor (VDR) signaling pathway (AID 743223; active = well fitted inhibition curve with a large enough effect in the signal ratio in the repeat runs, not every such curve was filed as active; the % refers to the signal ratio)
# In short: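 Inhibition of agonist-driven VDR signalling is scored in VDR-bla cells: 3 nM final 1alpha,25-dihydroxyvitamin D3 plus compound, 16 h at 37C, then beta-lactamase detection by FRET substrate fluorescence after 2 h.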
# [17] = qHTS assay to identify small molecule antagonists of the vitamin D receptor (VDR) signaling pathway - cell viability counter screen (AID 743225); note: nearly all actives have a fitted effect of over 50% in size; note: potency is the fitted concentration of half-maximal effect
# In short: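 Compounds were pinned onto VDR-bla HEK 293T cells together with 1-alpha,25-dihydroxyvitamin D3 at 3 nM final. After 16 h at 37C and 5% CO2 plus the reporter readout, cell viability was measured by CellTiter-Glo luminescence (30 min, room temperature).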
# [18] = target: Peroxisome proliferator-activated receptor delta (Homo sapiens) (UniProt Q03181); assay: qHTS assay to identify small molecule agonists of the peroxisome proliferator-activated receptor delta (PPARd) signaling pathway (AID 743212; calls by dose curve)
# In short: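 HEK293H UAS-bla reporter cells, human PPARd system; compounds delivered in DMSO after 5 h plating, then at 37 C. Beta-lactamase FRET read, 2 h RT substrate step.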
# [19] = qHTS assay to identify small molecule agonists of the endoplasmic reticulum stress response signaling pathway (AID 1159516; active = well fitted activation curve with a large enough effect in the signal ratio in the repeat runs, not every such curve was filed as active; the % refers to the signal ratio)
# In short: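 CellSensor ESRE-bla HeLa cells, carrying a beta-lactamase reporter driven by the ER stress response element, were plated overnight and exposed to compounds for 5 hr at 37 C. Reporter activity was read as FRET substrate fluorescence after 2 hr at room temperature.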
Compound,Potency [1],Potency [2],Potency [3],Potency [4],Potency [5],Potency [6],Potency [7],Potency [8],Potency [9],Potency [10],Potency [11],Potency [12],Potency [13],Potency [14],Potency [15],Potency [16],Potency [17],Potency [18],Potency [19]
CCCCC(CC)COC(=O)CCCCC(=O)OCc1ccccc1 (configuration not stated),inactive,inactive,inactive,inactive,inactive,inactive,inactive,inactive,inactive,inactive,inactive,inactive,inactive,inactive,inactive,,,,
CC(C)OC(=O)C(O)(CC(=O)O)CC(=O)O,inactive,inactive,,inactive,inactive,inactive,,,inactive,inactive,inactive,inactive,inactive,inactive,21.9 µM (active),inactive,inactive,,
C#C[C@]1(OC(C)=O)CC[C@H]2[C@@H]3CCC4=C[C@@H](OC(C)=O)CC[C@@H]4[C@H]3CC[C@@]21C,,inactive,inactive,,inactive,,inactive,,inactive,,inactive,33.5 µM (active),,,,,inactive,inactive,inactive
O=C(c1ccc(O)c(O)c1)c1ccc(O)cc1O,,inactive,,,inactive,,inactive,,inactive,inactive,inactive,,inactive,inactive,,,inactive,,
O=C(/C=C/c1ccccc1)OC/C=C/c1ccccc1,inactive,inactive,inactive,inactive,,inactive,inactive,inactive,inactive,inactive,54.5 µM (active),,inactive,inactive,,inactive,inactive,inactive,
Cc1c(C)c([N+](=O)[O-])c(C(C)(C)C)c([N+](=O)[O-])c1C,,inactive,inactive,,inactive,,inactive,,,,inactive,inactive,inactive,inactive,,,,,inactive
O[C@@H]([C@H](O)[C@H](O)CBr)[C@H](O)CBr,inactive,,inactive,inactive,inactive,inactive,inactive,inactive,inactive,,inactive,,inactive,inactive,inactive,,,,inactive
CCCCCCCCCCCCOCCOCCOCCOCCOCCOCCOCCOCCOCCO,33.5 µM (active),,,,,,26.6 µM (active),inactive,29.8 µM (active),inactive,,,,,,,10.7 µM (active),,inactive
Cc1cccc2cccnc12,inactive,inactive,inactive,,inactive,,inactive,inactive,inactive,,inactive,,inactive,inactive,inactive,,inactive,inactive,inactive
O=[N+]([O-])c1ccc(F)c(Cl)c1,inactive,inactive,,inactive,inactive,inactive,inactive,inactive,inactive,,inactive,inactive,inactive,inactive,inactive,inactive,inactive,,inactive
NC(=O)c1cccc([N+](=O)[O-])c1,inactive,inactive,inactive,,inactive,,inactive,,inactive,,inactive,inactive,inactive,inactive,inactive,,,,inactive
Fc1ccc(C(c2ccc(F)cc2)N2CCNCC2)cc1,7.5 µM (active),15 µM (active),,29.8 µM (active),11.9 µM (active),inactive,26.6 µM (active),inactive,26.6 µM (active),inactive,inactive,inactive,inactive,inactive,inactive,,16.9 µM (active),,
Nc1nc(-c2ccccc2)cs1,inactive,inactive,,inactive,inactive,inactive,inactive,,inactive,,inactive,,inactive,,inactive,inactive,inactive,,inactive
CN(C)Cc1cc(C(C)(C)C)c(O)c(C(C)(C)C)c1,,inactive,,,,,,inactive,inactive,,inactive,inactive,inactive,inactive,11 µM (active),inactive,,inactive,inactive
CCCCCC/C=C\CCCCCCCC(=O)O,inactive,inactive,inactive,inactive,inactive,inactive,inactive,,inactive,,inactive,inactive,,,,inactive,,,inactive
ClCCl,inactive,inactive,inactive,,,,inactive,inactive,inactive,inactive,inactive,,inactive,inactive,inactive,,inactive,inactive,
COc1cc(C)ccc1O,inactive,inactive,inactive,,inactive,,inactive,inactive,inactive,inactive,inactive,,inactive,inactive,inactive,,,inactive,
CC(=O)Oc1cc2c(s1)CCN(C(C(=O)C1CC1)c1ccccc1F)C2 (configuration not stated),inactive,inactive,inactive,,inactive,,inactive,,inactive,,inactive,,inactive,inactive,,,,inactive,inactive
